# Assay outcomes: PubChem BioAssay, several laboratories
# In the library only some 3.2% were active in any assay of this set; here they are far more common.
# SKN-1 inh: suppressors of acrylamide-induced Pgst-4::GFP reporter in worms, primary screen, SKN-1 inhibitor project, whole organism, uHTS, GFP/RFP fluorescence ratio, strain VP596 | C. elegans VP596 Pgst-4::GFP/RFP ratio, 24 h | inhibition, % at 21.8 µM | 360,000 tested, 0.49% active | AID 624304, 2012;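 active = interference check ratio from 0.5 to 1.5 plus GFP to RFP signal ratio inhibition reaching or exceeding a fixed threshold, cut at about 30% in these data, passing the limit was not always enough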
# MEKK3 PB1 HTS: modulators of MEKK3-MEK5 PB1 binding, primary screen, biochemical, wildtype MEKK3, multiplex bead flow cytometry, Alexa488-MEK5. Mitogen-activated protein kinase kinase kinase 3 (Homo sapiens), Q99759. bead-based flow cytometry, Alexa488-MEK5 binding to MEKK3; actives lie on both sides; 0 = blocked by unlabeled MEK5, 100 = vehicle. binding response (% of control), % at 10 µM. 290,000 tested, 1.4% active. AID 1529, 2009;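 active = binding response more than 3 SD above or below the average of its plate-row segment, actives on both sides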;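 note: Alexa488 bead fluorescence after subtracting the streptavidin-only scavenger bead signal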
# Target sequence (Q99759 whole entry, looked up): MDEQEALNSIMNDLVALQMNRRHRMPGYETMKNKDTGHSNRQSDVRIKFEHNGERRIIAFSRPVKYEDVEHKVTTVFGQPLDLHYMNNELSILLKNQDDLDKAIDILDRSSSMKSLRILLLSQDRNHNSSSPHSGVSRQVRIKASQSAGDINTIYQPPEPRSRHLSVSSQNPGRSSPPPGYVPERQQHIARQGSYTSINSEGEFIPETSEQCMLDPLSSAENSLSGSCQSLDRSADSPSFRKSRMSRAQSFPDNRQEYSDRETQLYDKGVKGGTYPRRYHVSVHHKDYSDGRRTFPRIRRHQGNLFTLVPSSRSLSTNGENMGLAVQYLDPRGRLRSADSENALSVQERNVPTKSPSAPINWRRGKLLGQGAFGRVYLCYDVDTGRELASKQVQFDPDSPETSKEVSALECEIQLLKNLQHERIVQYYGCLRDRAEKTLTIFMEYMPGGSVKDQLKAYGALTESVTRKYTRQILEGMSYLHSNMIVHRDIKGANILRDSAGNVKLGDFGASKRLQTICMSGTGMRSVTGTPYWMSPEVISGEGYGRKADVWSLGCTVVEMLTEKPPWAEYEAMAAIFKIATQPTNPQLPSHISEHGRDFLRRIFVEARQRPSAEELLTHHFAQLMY
# MEKK2wt PB1 HTS: modulators of MEK5 binding to wildtype MEKK2, primary screen, biochemical, multiplex bead flow cytometry, Alexa488-MEK5; binding response (% of control), % at 10 µM; 290,000 tested, 1.1% active; Mitogen-activated protein kinase kinase kinase 2 (Homo sapiens), Q9Y2U5; Alexa488-MEK5 binding to MEKK2 WT; actives lie on both sides; in the data active = binding response below about 67% or above about 130%
# NRP1-CendR mod: modulators of CendR peptide binding to NRP-1, primary screen, biochemical, fluorescence polarization, uHTS; Neuropilin-1 (Homo sapiens), O14786; FAM-RPARPAR peptide binding to NRP-1; inhibition, % at 25 µM; 360,000 tested, 0.85% active;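 active = inhibition or corrected inhibition above about 18%, plus a signal ratio from 0.5 to 1.5, limit read from the data, passing the limit was not always enough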
# MEKK2 mut-MEK5: MEK5 binding signal on mutant MEKK2 PB1, primary screen, biochemical, multiplex bead flow cytometry, Alexa488-MEK5; Alexa488-MEK5 binding to MEKK2 mutant; percent response, % at 10 µM; 290,000 tested, 0.35% active; AID 1530, 2009; in the data active = percent response above about 24%, passing the limit was not always enough
# Hits are given with their value; . = inactive; / = not tested or not shown; [ ] = another dose, or the depositor's remark.
SMILES,SKN-1 inh,MEKK3 PB1 HTS,MEKK2wt PB1 HTS,NRP1-CendR mod,MEKK2 mut-MEK5
COc1nnc(-c2ccc(C(=O)N3C[C@@H]4C[C@H](C3)c3cccc(=O)n3C4)cc2)c2ccccc12,.,.,.,19.2,.
CC(=O)N1CCN(c2ccc(NCc3ccccc3)cc2)CC1,38,.,.,.,.
CCOc1ccc(NS(=O)(=O)c2cc(Cl)ccc2OC)cc1,.,.,.,22.4,.
O=C(COC(=O)/C=C/c1ccc(F)cc1)Nc1ccccc1-c1ccccc1,.,69.0[inhibitor],.,.,.
CC(=O)OC[C@@H]1CN(Cc2ccccc2)C[C@H](n2cnc3c(NCC(C)C)ncnc32)O1,.,/,/,.,/
Oc1cc(CNCc2ccccc2)c(O)cc1CNCc1ccccc1,.,/,/,28.0,/
CCC(c1nnnn1CCOC)N1CCN(Cc2ccccc2)CC1 (stereo not drawn),36,.,.,.,.
CCCCn1nnnc1C1(C)CCC(=O)N1Cc1ccco1 (stereo not drawn),.,/,/,.,/
O=C(CCN1CCN(c2ccccc2)CC1)NNC(=O)Cc1ccccc1Cl,.,/,/,37,/
COc1cccc(/C(O)=C2/C(=O)C(=O)N(CCN(C)C)C2c2ccc(Br)cc2)c1 (stereo not drawn),.,.,.,20,.
CCOCCCNC(=O)C(NC(=O)c1ccc2c(c1)OCO2)c1ccc(OC)cc1 (stereo not drawn),.,.,.,.,.
CC(=O)c1cccc(NC(=O)C(C)OC(=O)CCC2CCCCC2)c1 (stereo not drawn),.,/,/,.,/
Cc1ccc(OCCC(=O)OCC(=O)NCCc2ccccc2)cc1,.,.,.,27,.
CCCCOCCCNC(=O)c1ccc2c(c1)OCO2,.,.,.,.,.
CCc1sc(N(C(=O)Cc2ccccc2)c2ccccc2F)nc1-c1ccc(C)cc1,.,.,.,.,.
CCn1c(C)c(C)c2cc(C(=O)NCCCN3CCOCC3)ccc21,.,.,.,.,.
Cc1ccc(C(=O)COC(=O)CN2C(=O)C3C4CCC(C4)C3C2=O)cc1[N+](=O)[O-] (stereo not drawn),.,.,.,.,.
O=C(CSc1nncs1)NNC(=O)c1ccccc1Br,.,/,/,20,/
CC(=O)Nc1cc(-c2cccc(CO)c2)cn2c(-c3ccc(F)cc3)cnc12,.,/,/,.,/
O=C(Nc1c2c(nn1-c1cccc(Cl)c1)CS(=O)(=O)C2)c1ccco1,.,36.0[inhibitor],42.0[inhibitor],.,.
CCCCNC(=O)c1onc(CSc2ccc(Cl)cc2)c1C(=O)NCCCC,.,.,.,.,.
COc1ccc(CC(=O)Nc2ccc3c(c2)OCO3)cc1S(=O)(=O)N1CCOCC1,.,.,.,22,.
COc1cccc(N2CCN(C(=O)C3CCN(S(=O)(=O)c4ccc5c(c4)CC(C)N5C(C)=O)CC3)CC2)c1 (stereo not drawn),.,.,.,.,.
CCCCOc1ccc(C(=O)N/C(=C/C=C/c2ccccc2)C(=O)NCCCO)cc1,.,.,.,22.0,.
COc1cc2c(oc(=O)c3cc(C)cc(OC)c32)c2c(C3OC(C)C(O)C(C)(O)C3O)ccc(O)c12 (stereo not drawn),.,/,/,.,/
SMILES,SKN-1 inh,MEKK3 PB1 HTS,MEKK2wt PB1 HTS,NRP1-CendR mod,MEKK2 mut-MEK5
COc1ccc(OC)c(NC(=O)CCNS(=O)(=O)c2cccc3nonc23)c1,.,.,.,28.2,.
COC(=O)CCC(=O)OC1(C)C(=O)C=C2C=C(C3CC3)N(Cc3ccco3)C=C2C1=O (stereo not drawn),.,.,.,36,.
Cc1ccc(-n2nc3c(c2NC(=O)c2ccco2)CS(=O)(=O)C3)cc1C,.,.,.,.,.
COc1ccccc1NS(=O)(=O)c1ccc(C)c(C(=O)Nc2ccc(S(=O)(=O)Nc3onc(C)c3C)cc2)c1,.,/,/,32.7,/
COC(=O)c1nc(-c2ccccc2)oc1N(C)C,32,.,.,.,.
CN(C)S(=O)(=O)N1CCN(C(=O)N2CCCCCC2)CC1,.,.,.,.,.
Cc1cc(NC(=O)Cc2ccsc2)ccc1Br,62.7,.,.,.,.
Cn1c(=O)c2c(nc(CN3CCN(C(=O)c4ccco4)CC3)n2Cc2ccccc2F)n(C)c1=O,.,.,.,.,.
CC1CCCN(CCCNC(=O)c2ccc3c(c2)N(Cc2ccccc2F)C(=O)c2ccccc2S3(=O)=O)C1 (stereo not drawn),.,.,136.0,.,.
O=C(c1ccccn1)N(Cc1ccco1)C1(C(=O)Nc2ccc(Br)cc2)CCCCC1,.,/,/,.,/
COc1ccc(C)c2sc(N(CCN(C)C)C(=O)c3ccc4ccccc4c3)nc12,.,.,145,.,24
O=C(N/N=C\C=C\c1ccc2c(c1)OCO2)c1ccc(F)cc1,.,.,.,.,.
Cc1ccc(C(=O)N/C(=C\c2ccc(-c3ccccc3[N+](=O)[O-])o2)C(=O)NCCCN2CCOCC2)cc1,.,.,.,26,.
O=C(COC(=O)/C=C/c1cccc(F)c1)Nc1ccccc1-c1ccccc1,.,.,.,.,.
CCN(C[C@H]1N[C@@](C)(C(=O)OC)[C@H]2C(=O)N(Cc3ccccc3)C(=O)[C@@H]12)C(=O)Nc1ccc(F)cc1,.,/,/,.,/
O=S1(=O)N[C@H](Cc2ccccc2)COc2cccc(N3CCC[C@@H]3CO)c21,.,/,/,.,/
CCOC(=O)c1c(C)cc(C)n2c1nc1ccccc12,40,.,.,.,.
COc1ccccc1N1CCN(CCCOc2ccc(F)cc2)CC1,.,.,.,.,.
Fc1ccccc1NC(=S)Nc1cccc2cnccc12,.,.,.,44,.
CS(=O)(=O)N(Cc1ccc(Cl)cc1)c1ccc(C(=O)NCC2CCCO2)cc1 (stereo not drawn),.,.,.,.,.
OCc1ccccc1CNCc1ccccc1,.,.,.,.,.
Cc1[nH][nH]c(=O)c1C(c1cc2c(cc1Br)OCO2)c1c(C)[nH][nH]c1=O,.,.,23.0,.,.
C[C@H](CO)N1C[C@H](C)[C@@H](CN(C)Cc2ccc(Oc3ccccc3)cc2)Oc2cc(Br)ccc2S1(=O)=O,.,/,/,.,/
NC(=O)CC(NC(=O)c1ccccc1)c1ccc(NCCN2CCCCC2)c([N+](=O)[O-])c1 (stereo not drawn),.,.,.,.,.
CC(=O)Nc1cccc(C(=O)Nc2cc(C(F)(F)F)ccc2-n2cncn2)c1,.,/,/,.,/
